Screening data: PubChem, National Center for Advancing Translational Sciences (NCATS)
Cruzain inh Det = cruzain (T. cruzi) inhibition with detergent; purified cruzain, Z-FR-AMC fluorescence, 0.01% Triton; Potency, µM, inactives show max response, negative = inhibition, most hits filed as inhibitors; 200,000 compounds, 0.43% hits; AID 1478;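 further: plate controls were neutral wells for no effect and buffer without enzyme for full effect; nearly all actives have a fitted effect of over 40% in size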
Target sequence (P25779 123-467 limits assumed): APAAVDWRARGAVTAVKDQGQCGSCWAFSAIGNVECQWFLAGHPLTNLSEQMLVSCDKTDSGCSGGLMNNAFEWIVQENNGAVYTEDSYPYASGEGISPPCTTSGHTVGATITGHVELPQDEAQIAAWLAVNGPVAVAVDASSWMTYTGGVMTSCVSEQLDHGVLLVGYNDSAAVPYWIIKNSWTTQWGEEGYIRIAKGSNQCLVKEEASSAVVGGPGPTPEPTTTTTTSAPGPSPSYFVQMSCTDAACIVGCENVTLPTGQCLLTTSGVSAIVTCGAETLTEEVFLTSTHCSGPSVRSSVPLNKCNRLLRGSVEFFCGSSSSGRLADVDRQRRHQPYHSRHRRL
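Z-FR-AMC hydrolysis (2 uM substrate) by cruzain (1.5 nM) monitored kinetically at ex 360/em 450 nm after 15 min room-temperature compound exposure; 0.01% Triton X-100, pH 5.5, 5 mM DTT.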
Cruzain inh noDet = blocks cruzain activity in detergent-free assay; P25779; purified cruzain, Z-FR-AMC fluorescence, no detergent; Potency, µM, inactives show max response, negative = inhibition, hits mostly inhibitors; 200,000 compounds, 2.3% hits;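 further: plate controls were enzyme without inhibitor for no effect and buffer without enzyme for full effect; nearly all actives have a fitted effect of over 40% in size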
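Purified cruzain at 1.5 nM, pre-incubated 15 min with compound at room temperature in 100 mM sodium acetate pH 5.5, 5 mM DTT, 0.00005% Triton X-100. Reaction started with 2 uM Z-FR-AMC; AMC fluorescence increase over 60 s gives rate.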
Starred values were filed as active, the others as inactive. This is a sample that favours compounds with a hit; in the whole collection about 2.6% have one here. The call rests on the fitted dose curve; in most records, active means well fitted curve in the direction sought with a large enough effect; inconclusive means small, poorly fitted or top-dose-only effect, or another doubt; inactive means no such curve, though single readings can be large; an effect the other way counts as inactive or inconclusive. Potency means the concentration at half of the fitted maximal effect.

Cc1cc(C)c2c(CC(=O)Nc3ccc(S(=O)(=O)N4CCCCC4)cc3)coc2c1 was read as Cruzain inh Det -7% and Cruzain inh noDet inconclusive.
For CCOc1ccc(CN2CCc3nc(Nc4ccc5c(c4)OCCO5)ncc3C2)cc1 the results were Cruzain inh Det -10% and Cruzain inh noDet -9%.
`CCc1nnc(NC(=O)c2ccc(S(=O)(=O)N3CCCCCC3)cc2)s1` gave Cruzain inh Det 4% and Cruzain inh noDet 13µM*.
Screening CC(C)(C)c1ccc(C(=O)NC(Cc2c[nH]c3ccccc23)C(=O)OCC(=O)c2ccccc2)cc1 (stereo not drawn) returned Cruzain inh Det -9% and Cruzain inh noDet inconclusive.
`Cc1ccc2nc(/C(C#N)=C\c3ccc(Oc4ccc(C(F)(F)F)cc4[N+](=O)[O-])cc3)[nH]c2c1` gave Cruzain inh Det -2% and Cruzain inh noDet 7.9µM*.
`CC(C)OCCCNc1ncnc2sc3c(c12)CCCC3` gave Cruzain inh Det -5% and Cruzain inh noDet 7%.
Screening O=C(Nc1ccc(Cl)cc1Cl)c1ccc(-c2ccccc2)cc1 returned Cruzain inh Det 0% and Cruzain inh noDet 25µM*.
`COC(=O)c1c(-c2ccc(C)cc2)csc1NC(=S)NC(=O)c1cc(OC)cc(OC)c1` gave Cruzain inh Det -4% and Cruzain inh noDet 4µM*.
For COC(=O)C1(C(C)=O)CC2=CC[C@@H]3C(=O)N(c4ccccc4)C(=O)[C@@H]3[C@@H]2Cc2ccccc2[C@@H]1C[N+](=O)[O-] (stereo partly drawn) the results were Cruzain inh Det 3% and Cruzain inh noDet 0%.
For N#Cc1c(N)n(CCNC(=O)c2ccc(Cl)cc2)c2nc3ccccc3nc12 the results were Cruzain inh Det -4% and Cruzain inh noDet 9%.
`Cc1ccccc1Nc1sc(C(=O)c2ccccc2)c(N)c1S(C)(=O)=O` gave Cruzain inh Det -11% and Cruzain inh noDet -8%.
CCN(CC)CCCNC(=S)N1CCn2c(nc3ccccc32)C1 was read as Cruzain inh Det 13µM* and Cruzain inh noDet -4%.
Screening Cc1ccc(OCc2nc(-c3ccc(-n4cccc4)cc3)no2)cc1C returned Cruzain inh Det 4% and Cruzain inh noDet 25µM*.
For COc1cccc(-c2csc(N3CCN(S(=O)(=O)c4ccc(F)cc4)CC3)n2)c1 the results were Cruzain inh Det 0% and Cruzain inh noDet 25µM*.
COc1nc(-c2ccccc2Cl)ccc1C#N was read as Cruzain inh Det -3% and Cruzain inh noDet -7%.
Screening CSc1cccc(NC(=O)C2CCN(S(C)(=O)=O)CC2)c1 returned Cruzain inh Det 10% and Cruzain inh noDet 1%.
`COc1cc(OC)c(NC(=O)N2CCCn3nc(C)cc32)cc1Cl` gave Cruzain inh Det -1% and Cruzain inh noDet 4%.
`CC1CN(C(=O)c2ccccc2)C(=Nc2cccc(S(=O)(=O)N(C)C)c2)S1` (stereo not drawn) gave Cruzain inh Det 0% and Cruzain inh noDet 3%.
Screening CCc1ccc(Nc2nc3ccccc3c3nnc(C)n23)cc1 returned Cruzain inh Det -14% and Cruzain inh noDet 25%.
O=C(C/C=N/OCc1c(Cl)cccc1Cl)c1cnc(-c2ccccc2)s1 was read as Cruzain inh Det 1% and Cruzain inh noDet 13µM*.
`O=C(/C=C/c1ccccc1)Nc1nc(-c2cccs2)ns1` gave Cruzain inh Det 0% and Cruzain inh noDet 20µM*.
`Cc1ccc(N=Nc2c(O)c(S(=O)(=O)O)cc3cc(S(=O)(=O)O)ccc23)c(C)c1` gave Cruzain inh Det -2% and Cruzain inh noDet -9%.
For Cc1ccc(NC(=O)CSc2nc(=O)n(CCN3CCOCC3)c3c2CCC3)cc1Cl the results were Cruzain inh Det -1% and Cruzain inh noDet 6%.
`Cc1cccc(-c2nc(C)c(CCNC(=O)c3cccs3)s2)c1` gave Cruzain inh Det -9% and Cruzain inh noDet -11%.
For O=C1NC(=O)c2cc([N+](=O)[O-])ccc21 the results were Cruzain inh Det 1% and Cruzain inh noDet 11%.
Screening CN(Cc1ccccc1)c1ccc(-c2nc(-c3cccnc3)no2)cc1[N+](=O)[O-] returned Cruzain inh Det -14% and Cruzain inh noDet 25µM*.
CCC(C)c1ccccc1NC(=O)COC(=O)c1ccc(N2CCCC2)c([N+](=O)[O-])c1 (stereo not drawn) was read as Cruzain inh Det 0% and Cruzain inh noDet -3%.
Screening CC(C)C(=O)Nc1sc2c(c1-c1nc3ccccc3[nH]1)CCCC2 returned Cruzain inh Det -1% and Cruzain inh noDet 20µM*.
Screening CCC(Sc1nc2ccccc2c2nc(CCc3c(C)n[nH]c3C)nn12)C(=O)Nc1ccccc1F (stereo not drawn) returned Cruzain inh Det 3% and Cruzain inh noDet inconclusive.
N#C/C(=C/c1ccc(-c2ccccc2)o1)c1nc(-c2cccs2)cs1 was read as Cruzain inh Det -10% and Cruzain inh noDet 7.9µM*.
Screening Cn1c(=O)[nH]c(=O)c2c1nc(CN1CCN(c3ccccc3F)CC1)n2Cc1ccc(F)cc1 returned Cruzain inh Det -5% and Cruzain inh noDet inconclusive.
`Cc1csc(NC(=O)c2cc3c(C)nn(Cc4ccccc4Cl)c3s2)n1` gave Cruzain inh Det -6% and Cruzain inh noDet 25µM*.
Screening COc1ccc(NC(=O)CSC2=Nc3ccccc3C3=NC(Cc4ccccc4)C(=O)N23)cc1Cl (stereo not drawn) returned Cruzain inh Det -4% and Cruzain inh noDet 16µM*.
For Cc1cc(NC(=O)CNC(=O)C2CCCCC2)no1 the results were Cruzain inh Det -4% and Cruzain inh noDet 2%.
`CN(C)c1ccc(-c2nc(NCc3cccnc3)c3ccccc3n2)cc1` gave Cruzain inh Det -14% and Cruzain inh noDet -12%.
For Cc1ccc(NC(=O)c2oc3ccc(S(=O)(=O)N4CCCCC4)cc3c2C)cc1C the results were Cruzain inh Det 2% and Cruzain inh noDet 6%.
For NC1(C(=O)O)C[C@H](C(=O)O)[C@H](C(=O)O)C1 (stereo partly drawn) the results were Cruzain inh Det -5% and Cruzain inh noDet 10%.
`Cc1nn(-c2ccc(N3CCCC3)nn2)c(C)c1CCC(=O)N1CCN(c2ccc(F)cc2)CC1` gave Cruzain inh Det 6% and Cruzain inh noDet 2%.
Screening Cc1ccccc1C(=O)Nc1ccc(OCc2cc(=O)n3ccccc3n2)cc1 returned Cruzain inh Det 2% and Cruzain inh noDet 5%.
Screening O=C(C#Cc1ccccc1)c1cccc([N+](=O)[O-])c1 returned Cruzain inh Det 13µM* and Cruzain inh noDet -16%.
COc1ccc(-c2cc(C(=O)Nc3sc4c(c3C(N)=O)CCC(C)C4)no2)cc1 (stereo not drawn) was read as Cruzain inh Det -2% and Cruzain inh noDet -4%.
`Cc1cccc(C)c1OCC(=O)N/N=C/c1ccncc1` gave Cruzain inh Det 2% and Cruzain inh noDet 11%.
Screening CCOC(=O)COc1ccc(/C=C(\C#N)c2nc3ccc(C)cc3[nH]2)cc1OC returned Cruzain inh Det -3% and Cruzain inh noDet inconclusive.
Screening COc1ccccc1CN1CCC2(CC1)CCN(C(=O)c1cccc(F)c1)CC2 returned Cruzain inh Det 1% and Cruzain inh noDet -16%.
For Nc1nc(NC(=O)c2cccc(S(=O)(=O)N3CCCCCC3)c2)nc(-c2ccccc2)n1 the results were Cruzain inh Det 0% and Cruzain inh noDet 20µM*.
`CN(C)c1ncc2nc(-c3cc(F)cc(F)c3)c(=O)n(C)c2n1` gave Cruzain inh Det 12% and Cruzain inh noDet 20µM*.
